Screens: PubChem, National Center for Advancing Translational Sciences (NCATS)
Sampled rows, rich in hits. Any-hit rate of the full collection: about 5.9%.
KB-V1 cytotox = KB-V1 MDR subline cytotoxicity; 400,000 compounds, 3.4% hits; Potency, µM (series often up to 46.1 µM), actives largely listed as cytotoxic; KB-V1 MDR cells viability, CellTiter-Glo, 72 h; also: % is scaled to controls: 0 for no effect and ±100 for the full control effect; nearly all actives have a fitted effect of over 60% in size
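Drug-selected KB-V1 cells, grown in DMEM lacking phenol red with 10% FBS, receive compound titrations; after three days at 37 degrees C, surviving cell ATP is quantified by CellTiter-Glo luminescence and responses normalized and curve-fitted.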
ATXN2 expr inh = reduces ATXN2 reporter expression in HEK-293 cells. HEK-293 ATXN2-luciferase reporter, luminescence, 24 h. Potency, µM (titrated, usually from 57 µM), for inactives: at the top dose activity change, negative = inhibition, hits mostly inhibitors. 360,000 compounds, 0.72% hits. AID 1745845; also: % is scaled to controls: 0 for no effect and ±100 for the full control effect; nearly all actives have a fitted effect of over 55% in size
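ATXN2-luciferase reporter cells (luciferase flanked by upstream and downstream ATXN2 gene portions) were treated 24 h at 37 °C with compounds at up to 57 uM. SteadyGlo luminescence gave expression; GF-AFC fluorescence gave viability.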
TGFb inhibitor = blocks TGF-b signaling; HepG2 CAGA-GFP TGF-b/SMAD3 reporter, GFP fluorescence, 18 h; TGF-beta stimulated, 500 pg/mL final; Potency, µM (doses to about 46.1 µM), inactives show at the highest dose activity, negative = inhibition, hits mostly inhibitors; 410,000 compounds, 1.2% hits; also: % is scaled to controls: 0 for no effect and ±100 for the full control effect; nearly all actives have a fitted effect of over 65% in size
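Read-out: total well GFP (ex488/em500-530) summed from mean per-cell fluorescence. Cells: HEPG2 CAGA-GFP, 1% FBS DMEM, 18 h at 37 degrees C with 500 pg/mL final TGF-beta. Unstimulated wells served as the full-inhibition control; stimulated DMSO wells = 0%.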
S2 tox = viability counter-screen for ATXN expression inhibitors | S2 cells (HEK-293 line with an ATXN2-luciferase reporter) viability, CellTiter-Fluor protease fluorescence, 24 h | Potency, µM (highest dose often 56.7 µM), actives largely listed as cytotoxic | 400,000 compounds, 0.49% hits | AID 651635; also: nearly all actives have a fitted effect of over 40% in size
KB-3-1 tox = KB-3-1 parental cell cytotoxicity. KB-3-1 viability, CellTiter-Glo ATP luminescence, 72 h. Potency, µM (series often up to 46.1 µM), actives largely listed as cytotoxic. 400,000 compounds, 1.4% hits. AID 1347075; also: % is scaled to controls: 0 for no effect and ±100 for the full control effect; nearly all actives have a fitted effect of over 60% in size
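Screening of KB-3-1 cells (DMEM, 10% FBS, phenol-red free) ran from lowest to highest compound concentration; after 72 h at 37 °C viability was read luminescently and curves fitted.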
HepG2 viability = HepG2 cytotoxicity, counter-screen for TGF-b inhibitors | HepG2 CAGA-GFP viability, ATP luminescence, 18 h | Potency, µM (titrated, usually from 46.1 µM), for inactives: at the top dose activity change, negative = cytotoxicity, most hits filed as cytotoxic | 410,000 compounds, 0.76% hits
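CellTiter-Glo luminescence gave cytotoxicity after 18 hours at 37 degrees C. The cells were HepG2 CAGA-GFP in 1% FBS DMEM, stimulated with 500 pg/mL TGF-beta after compound addition. %Activity was normalised to no-cell wells (complete cell-killing) and DMSO (no toxicity), and curves were fitted and classified.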
An asterisk follows results filed as active; i = inactive; ? = inconclusive; . = not tested or not shown; ! = repeats disagree; [ ] = remark or other dose. Calls follow the shape of the dose curve; as a rule, active = well fitted curve in the direction sought with a large enough effect; inconclusive = small, poorly fitted or top-dose-only effect, or another doubt; inactive = no such curve, though single readings can be large; an effect the other way counts as inactive or inconclusive. Potency is read from the fitted curve at half-maximal effect.

SMILES	KB-V1 cytotox	ATXN2 expr inh	TGFb inhibitor	S2 tox	KB-3-1 tox	HepG2 viability
O=c1[nH]nc(OCCCc2ccc(Cl)cc2)c(NCc2cccnc2)c1Br	.	24µM*	.	.	.	.
CC(=O)c1ccc(NC(=O)CN2C(=O)c3cccnc3Sc3ccccc32)cc1	i	32%	6%	i	i	-3%
Cc1cccc(NC(=O)c2onc3c2CCCC3)n1	13µM*	-25%	11%	i	?	-98%
CCc1ccc(S(=O)(=O)Nc2cc3c(cc2C)n(C)c(=O)n3C)cc1	i	.	-12%	i	5.2µM*	-26%
Cc1cc(-c2cccnc2)c(C#N)c(SCc2cccc(F)c2)n1	12µM*	-33%	-7%	i	i	-27%
CCOCCCN(CCC#N)S(=O)(=O)c1ccc(S(=O)(=O)N2CCCC2)cc1	26µM*	-12%	4%	i	i	0%
O=C(Cn1c(=O)nc(-c2ccccc2)c2cc(Cl)ccc21)Nc1ccc(F)c(Cl)c1	i	8%	30%	i	i	-7%
COc1ccc(C(=O)Nc2ccc(C)cn2)c(OC)c1	16µM*	3.2µM*	4%	i	?	-36%
Cc1ccccc1CNC(=O)Nc1ccc2c(c1)N(C)C(=O)c1ccccc1S2	.	.	7.1µM*	.	.	-33%
COc1ccc2[nH]c(C(=O)NCCN3CCCCC3)cc2c1	i	-5%	-9%	i	i	7.9µM*
COc1cccc(-c2nc(-c3ccccc3)no2)c1	i	83%	-14%	i	i	-20%
Nn1c(Cc2cccc3ccccc23)nnc1SCc1ccccc1Cl	i	0%	?	i	i	-16%
CCOCCSc1c(C)cnc2c1c(=O)n(C)c(=O)n2C	.	.	1%	.	.	0%
Cc1cccc(-c2noc(CN(C(=O)c3c(-c4ccccc4Cl)noc3C)C(C)C)n2)c1	?	?	-31%	?	?	3%
CCCCCCC[n+]1c(/C=C/c2ccc(N(C)C)cc2)sc2ccccc21	?	.	?	.	i	-96%
CC(C)(C)NC(=O)Cn1c(=O)c(=O)n(Cc2ccccc2)c2ccc(Cl)cc21	21µM*	0%	-4%	?	i	1%
O=c1nccc(Nc2ccccc2)[nH]1	i	.	4%	i	i	0%
C=C1C=CS(=O)(=O)N(C(CC(C)C)C(=O)OC)C1 (stereo not given)	.	.	-27%	.	.	-25%
C[C@@H](Cc1cc2c(c(C(N)=O)c1)N(CCCO)CC2)NCCOc1ccccc1OCC(F)(F)F	.	-13%	.	.	.	.
CC(=O)NCC(=O)NCC1Cc2cc(C)cc(-c3ccccn3)c2O1 (stereo not given)	.	.	.	i	.	.
Cc1ccccc1C(=O)Nc1ccc(C(=O)N2CCCC(O)c3cc(Cl)ccc32)c(C)c1 (stereo not given)	.	16%	.	i	.	.
COc1ccc(Nc2nc(NCC3CCCO3)c3ccccc3n2)c(OC)c1 (stereo not given)	i	-27%[11.3 µM]	-22%	?	i	-11%
Cc1cc(Nc2cccc(C(F)(F)F)c2)nc2ccc(NC(=O)c3cncc(Br)c3)cc12	.	.	?	.	.	10µM*
CCCCOc1ccc(S(=O)(=O)Nc2cccnc2)cc1	5.8µM*	-17%	0%	i	26µM*	-6%
Cc1cccc(N2CCN(C(=O)CS(=O)(=O)Cc3nc(-c4ccccc4C)oc3C)CC2C)c1 (stereo not given)	i	?	11µM*	i	?	-34%
SMILES	KB-V1 cytotox	ATXN2 expr inh	TGFb inhibitor	S2 tox	KB-3-1 tox	HepG2 viability
CCOC(=O)c1c(NC(=O)CS(=O)(=O)c2ccc(C)cc2)sc2c1CCCCC2	i	.	?	.	i	-31%
COc1ccccc1N1CCN(C(c2ccccc2)c2nnnn2Cc2ccccc2)CC1 (stereo not given)	i	.	-17%	.	?	-33%
CC1(C)N=C(N)N=C(N)N1c1ccc(Oc2ccc(Cl)cc2)c(Cl)c1	i	?	?	?	0.73µM*	-33%
CCCCNC(=O)[C@@H]1CC=C[C@@H]2CCN(Cc3ccc(OC)c(OC)c3)C(=O)[C@@H]21	?	.	-15%	.	i	-18%
Cc1ccc2oc(=O)c3cnn(CC(=O)N4CCN(c5ccccc5F)CC4)c3c2c1	i	.	-20%	.	i	-17%
CC[n+]1ccnc2ccccc21	?	.	3.2µM*	.	i	3.5µM*
CCOCCCNC(=O)/C(C#N)=C/c1ccc([N+](=O)[O-])o1	i	?	-27%	19µM*	i	-5%
CCN1CCN(Cc2ccc(NC(=O)c3cc(NC(=O)c4cnnc5ccccc45)cc(OC)c3)cc2C(F)(F)F)CC1	i	?	?	?	?	18µM*!
Cn1c(=O)c2c(SCC(=O)NCc3ccc(F)cc3)nc(-c3ccccc3Cl)nc2n(C)c1=O	i	9%	-4%	i	i	1%
Cc1c(C(=O)N(C)CCOc2ccccc2)oc2c(Cl)cccc12	21µM*	17%	0%	i	i	-4%
CCOc1cc(Br)cc(/C=C2\SC(=Nc3ccccc3)NC2=O)c1O	?	.	10µM*	?	?	-82%
COc1ccccc1CC(=O)Nc1ccc2nc(Nc3cccc(C(F)(F)F)c3)cc(C)c2c1	?	0%	0%	i	?	-33%
Cc1ccc2nc(N(CCCN(C)C)C(=O)c3ccc(S(=O)(=O)N4CCCCCC4)cc3)sc2c1	i	?	?	i	?	16µM*
COc1ccc(CNC(=O)C/C(C)=N/NC(=O)COc2ccc(C)cc2Br)cc1	?	-20%	?	i	5.8µM*	-1%
CN(C)c1ccc(CNC(=O)c2cc3ccccn3n2)cc1	i	31%	0%	i	i	-8%
CCn1ccc2cc(S(=O)(=O)N3CCCN(C(=O)Nc4ccccc4C(F)(F)F)CC3)ccc21	?	9%	-13%	i	i	-1%
Nc1nonc1C(=O)NCCNCc1cc(Br)ccc1OCc1ccc(F)cc1	?	.	-18%	.	11µM*	-47%
Cc1cc2c(s1)c1cnn(CC(=O)N3CCOCC3)c(=O)c1n2C	i	.	-7%	.	?	-7%
COc1ccc(NC(=O)CN(C)C(=O)c2cn(-c3ccccc3)nc2-c2ccc(Cl)cc2)cc1	23µM*	?	?	?	?	-8%
Oc1ccccc1N=Cc1c(O)ccc2oc3c(c12)CCCC3	i	.	13µM*	?	i	-121%
O=C(Nc1ncc(Cc2ccc(SC(F)F)cc2)s1)c1ccc(OC(F)F)cc1	0.33µM*	?	?	?	0.21µM*	-30%
